The record followed here is PubChem BioAssay (NCI).

Compounds without any hit were thinned out: in the full panel of roughly 79,000, 15% have a hit. Values without a mark were called inactive. Cut-off read from the data, not from the text of the source: active = growth inhibition above about 70%; inactive = the rest. Where a SMILES comes first, the peptide text is derived from it. [ ]: non-standard residue; d: D form. The star is where a group is joined. Cbz = O=C(OCc1ccccc1)*; Nva = CCC[CH](N)C(=O)O; OBn = c1ccc(CO*)cc1

One experiment in a line: NCI Yeast Anticancer Drug Screen. Data for the bub3 strain (AID 167). To be noted: S. cerevisiae bub3 mutant strain, at 50.0 µM, active compounds read high. The essentials:
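Mutant yeast screening strain plus compound; vehicle-treated cultures serve as the 0% inhibition reference.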
With `CCCC(=O)c1ccc2c(ccc(=O)n2C)c1`, the growth inhibition was 28.8%.

Consider `O=C(NC(CO)C(=O)N1CCCC1C(=O)OCc1ccccc1)OCc1ccccc1` (stereo not drawn) (Cbz-Ser-Pro-OBn; configuration not given here), for which the growth inhibition is 4.45%.

Take `CN(C)CC1CCCC/C1=N\OC(=O)c1ccccc1` (stereo not given): the growth inhibition is 5.8%.

Take `CC(C)(C)C(C(N)=O)C(C)(C)C`: the growth inhibition is 10.8%.

`CC(=O)/C(N=Nc1ccccc1SCCC#N)=C(\C)O`: the growth inhibition is 9.15%.

For the molecule `N#Cc1cccc(N(C(=O)c2ccccc2)c2ccccc2)n1`, the growth inhibition was 41%.

Consider `Cc1nc(Nc2ccc(Cl)c(Cl)c2)sc1C(=O)/C=C/c1ccc2c(c1)OCO2`, for which the growth inhibition is -7.75%.

As for `CCCCN1C(=O)C(CC(=O)OCC)SC1=S` (stereo not given), the growth inhibition is -18.2%.

With `NC(C(=O)O)C1CCCC1` (stereo not given), the growth inhibition was -92.8%.

On to `CN(C)c1ccc(C=C(C(=O)c2ccccc2)C(=O)c2ccccc2)cc1`, for which the growth inhibition was 20.1%.

Take `COC(=O)CCC(=O)NC1=C(NCc2ccccc2)C(=O)c2ccccc2C1=O`: the growth inhibition was 38.9%.

Regarding `COC(=O)C1OCOC2C(CO)OCOC12` (stereo not given), the growth inhibition is 2.8%.

Turning to `CN(C)c1nc2ccc(Cl)cc2c(=O)[nH]1`, the growth inhibition is -17.9%.

Consider `O=C1Nc2cccc3cc(NCC(O)CCCl)cc1c23` (stereo not given), for which the growth inhibition is 14.6%.

`O=C1CC23CC(=O)CC2(C1)c1ccccc1C3=O` (stereo not given): the growth inhibition was 3.05%.

As for `NC(=S)NNC(=O)c1ccncc1`, the growth inhibition is 3.75%.

In the case of `CC[n+]1c([S-])nn(C)c1-c1cnccn1`, the growth inhibition was 24%.

Consider `Cc1ccc(C(=O)N(C(C)C)C(C)C)cc1N=NN(C)C`, for which the growth inhibition is -20.6%.

As for `Cc1ccc(NC(=O)CC2C(=O)Nc3ccccc3S2(=O)=O)c(C)c1` (stereo not given), the growth inhibition is -2.85%.

In the case of `C=CCNC(=O)NCCCC(NC(C)=O)C(=O)NCc1ccccc1` (stereo not given), the growth inhibition is -22.3%.

Turning to `COC(=O)[C@@H]1CCC(/C(C#N)=C2/CC[C@@H](C(=O)OC)N2)=N1`, the growth inhibition was 13.2%.

In the case of `N=c1c(C(=O)O)cccn1O`, the growth inhibition is -6.55%.

For the molecule `O=C1CNS(=O)(=O)N1`, the growth inhibition was -16.4%.

Turning to `C/C(=N/NC(N)=O)C1=CCCCC1`, the growth inhibition was 0.7%.

As to `CC1(c2cccs2)C(=O)NC(=O)N1C(=O)CCl` (stereo not given), the growth inhibition was 9.3%.

Turning to `O=C1/C(=C\C=C\c2ccccc2)CCC/C1=C/C=C/c1ccccc1`, the growth inhibition was 34%.

As for `O=[N+]([O-])c1ccc(N=N/C(Cc2ccccc2)=N\Nc2ccccc2)cc1`, the growth inhibition is -10.4%.

For the molecule `O=C(NO)/C(CC(=O)c1ccc(O)cc1)=N\O`, the growth inhibition is -3.7%.

For the molecule `CCOC(=O)c1nc2ccccc2nc1NCc1ccc(OC)cc1`, the growth inhibition is -22.4%.

In the case of `Cc1ccccc1C(=O)N(C(C)C)C(C)C`, the growth inhibition is 15.2%.

In the case of `CC(C)C(=O)NCc1ccccc1Sc1ccccc1CNC(=O)C(C)C`, the growth inhibition was 1.4%.

Turning to `CCC(=O)OCCCc1ccccc1`, the growth inhibition was 12.3%.

Take `O=C(COC(=O)C(CC(=O)c1ccccc1)Cc1ccccc1)c1ccc(-c2ccccc2)cc1` (stereo not given): the growth inhibition was 35.4%.

On to `Cc1cc(=O)n2c(cc3cccccc32)n1`, for which the growth inhibition was -23.4%.

Take `CCCC(NC(=O)OCc1ccccc1)C(=O)NC(CCSC)C(N)=O` (stereo not given) (Cbz-[Nva]-Met-NH2; configuration not given here): the growth inhibition was -4.6%.

As to `O=C1NN(c2ccccc2)CCO1`, the growth inhibition was 0.1%.

Consider `C[Si](C)(/C(=C/COCc1ccccc1)CCOC1CCCCO1)c1ccccc1` (stereo not given), for which the growth inhibition is 0.6%.

As for `C=CC1CC1(Cl)Cl` (stereo not given), the growth inhibition was 0.5%.

For `CC/C(CCC(=O)OC)=N/Nc1ccc([N+](=O)[O-])cc1[N+](=O)[O-]`, the growth inhibition is -5.9%.

As to `CCC1CCCCC1O` (stereo not given), the growth inhibition is -22.7%.

The next experiment in a line: NCI Yeast Anticancer Drug Screen. Data for the mlh1 rad18 strain (AID 175). As to conditions: S. cerevisiae mlh1 rad18 strain growth inhibition; at 50.0 µM; active compounds read high. The essentials: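 Vehicle-treated cultures served as the reference for growth inhibition in a yeast strain carrying DNA damage repair alterations exposed to each compound.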
Take `CCCC(=O)c1ccc2c(ccc(=O)n2C)c1`: the growth inhibition was 15.9%.

In the case of `O=C(NC(CO)C(=O)N1CCCC1C(=O)OCc1ccccc1)OCc1ccccc1` (stereo not drawn) (Cbz-Ser-Pro-OBn; configuration not given here), the growth inhibition was 7.6%.

Take `CN(C)CC1CCCC/C1=N\OC(=O)c1ccccc1` (stereo not given): the growth inhibition was 8.1%.

`CC(C)(C)C(C(N)=O)C(C)(C)C`: the growth inhibition was -19.6%.

Turning to `CC(=O)/C(N=Nc1ccccc1SCCC#N)=C(\C)O`, the growth inhibition is 1.5%.

With `N#Cc1cccc(N(C(=O)c2ccccc2)c2ccccc2)n1`, the growth inhibition was 24.9%.

With `Cc1nc(Nc2ccc(Cl)c(Cl)c2)sc1C(=O)/C=C/c1ccc2c(c1)OCO2`, the growth inhibition is 38.3%.

In the case of `CCCCN1C(=O)C(CC(=O)OCC)SC1=S` (stereo not given), the growth inhibition was -14.3%.

`NC(C(=O)O)C1CCCC1` (stereo not given): the growth inhibition is 7.6%.

In the case of `CN(C)c1ccc(C=C(C(=O)c2ccccc2)C(=O)c2ccccc2)cc1`, the growth inhibition is 37%.

For the molecule `COC(=O)CCC(=O)NC1=C(NCc2ccccc2)C(=O)c2ccccc2C1=O`, the growth inhibition was 13.6%.

For the molecule `COC(=O)C1OCOC2C(CO)OCOC12` (stereo not given), the growth inhibition is -7.85%.

In the case of `CN(C)c1nc2ccc(Cl)cc2c(=O)[nH]1`, the growth inhibition is 3.9%.

Consider `O=C1Nc2cccc3cc(NCC(O)CCCl)cc1c23` (stereo not given), for which the growth inhibition is 20.6%.

Take `O=C1CC23CC(=O)CC2(C1)c1ccccc1C3=O` (stereo not given): the growth inhibition is 13.7%.

In the case of `NC(=S)NNC(=O)c1ccncc1`, the growth inhibition was 7.05%.

Turning to `CC[n+]1c([S-])nn(C)c1-c1cnccn1`, the growth inhibition is -12.5%.

Consider `Cc1ccc(C(=O)N(C(C)C)C(C)C)cc1N=NN(C)C`, for which the growth inhibition is -23.7%.

On to `Cc1ccc(NC(=O)CC2C(=O)Nc3ccccc3S2(=O)=O)c(C)c1` (stereo not given), for which the growth inhibition was -10.6%.

In the case of `C=CCNC(=O)NCCCC(NC(C)=O)C(=O)NCc1ccccc1` (stereo not given), the growth inhibition is -20.6%.

In the case of `COC(=O)[C@@H]1CCC(/C(C#N)=C2/CC[C@@H](C(=O)OC)N2)=N1`, the growth inhibition was 11.1%.

For `N=c1c(C(=O)O)cccn1O`, the growth inhibition was 4.9%.

Consider `O=C1CNS(=O)(=O)N1`, for which the growth inhibition was -7.85%.

For `C/C(=N/NC(N)=O)C1=CCCCC1`, the growth inhibition was 7.4%.

Take `CC1(c2cccs2)C(=O)NC(=O)N1C(=O)CCl` (stereo not given): the growth inhibition is 5.55%.

`O=C1/C(=C\C=C\c2ccccc2)CCC/C1=C/C=C/c1ccccc1`: the growth inhibition was 3.1%.

As to `O=[N+]([O-])c1ccc(N=N/C(Cc2ccccc2)=N\Nc2ccccc2)cc1`, the growth inhibition was 4.65%.

`O=C(NO)/C(CC(=O)c1ccc(O)cc1)=N\O`: the growth inhibition is 4.7%.

As to `CCOC(=O)c1nc2ccccc2nc1NCc1ccc(OC)cc1`, the growth inhibition is 3.4%.

For `Cc1ccccc1C(=O)N(C(C)C)C(C)C`, the growth inhibition is 1%.

Turning to `CC(C)C(=O)NCc1ccccc1Sc1ccccc1CNC(=O)C(C)C`, the growth inhibition is -0.7%.

For `CCC(=O)OCCCc1ccccc1`, the growth inhibition was 10.8%.

In the case of `O=C(COC(=O)C(CC(=O)c1ccccc1)Cc1ccccc1)c1ccc(-c2ccccc2)cc1` (stereo not given), the growth inhibition was 13.3%.

For the molecule `Cc1cc(=O)n2c(cc3cccccc32)n1`, the growth inhibition was 4.65%.

With `CCCC(NC(=O)OCc1ccccc1)C(=O)NC(CCSC)C(N)=O` (stereo not given) (Cbz-[Nva]-Met-NH2; configuration not given here), the growth inhibition is -27.9%.

Consider `O=C1NN(c2ccccc2)CCO1`, for which the growth inhibition was 2.15%.

`C[Si](C)(/C(=C/COCc1ccccc1)CCOC1CCCCO1)c1ccccc1` (stereo not given): the growth inhibition is -27.4%.

As to `C=CC1CC1(Cl)Cl` (stereo not given), the growth inhibition was 11.7%.

As to `CC/C(CCC(=O)OC)=N/Nc1ccc([N+](=O)[O-])cc1[N+](=O)[O-]`, the growth inhibition was -10.6%.

Regarding `CCC1CCCCC1O` (stereo not given), the growth inhibition is 6.1%.
